# High-throughput results as filed in PubChem.
# A selection: hits, their analogues and other compounds. The true share with any hit is near 1.9%.
# PERK inh – block of dimerizer-induced PERK translation repression, primary screen, PERK inhibitor project, CHO PERK-DD cells, SEAP luminescence, HTS; Eukaryotic translation initiation factor 2-alpha kinase 3 (Homo sapiens), Q9NZJ5; inhibition, % at 5.6 µM; CHO PERK-DD fusion, SEAP luminescence translation reporter; hit rate 0.17% among 220,000;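 active = inhibition above the mean inhibition of all tested compounds plus 3 SD, set separately per screening campaign, cut at about 2.9% in these data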;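 note: PERK kinase domain activated by AP20187 dimerizer at 100 nM; 0% = DMSO with dimerizer and 100% = rapamycin at 8.4 µM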
# GRK2 aptamer HTS – compounds blocking aptamer binding on GRK2 – biochemical, human GRK2, bead flow cytometry, HTS, primary screen; FAM-aptamer displacement from GRK2; hit rate 0.59% among 330,000; AID 488847, 2010; inhibition of aptamer binding, % at 10 µM;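 active = inhibition of aptamer binding above 40%, roughly 3 SD of noise, on plates passing a quality check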;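 note: median bead fluorescence of bound FAM aptamer so fluorescent compounds give negative values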
# eIF4H inh – human eIF4H binding inhibitors, primary screen, translation initiation inhibitor project, biochemical, uHTS, fluorescence polarization; Eukaryotic translation initiation factor 4H (Homo sapiens), Q15056; eIF4H fluorescence polarization binding assay; inhibition, % at 35 µM; hit rate 0.94% among 290,000;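 note: calls also rest on retests at 20 µM and on dose response follow-up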
# MLLE-PAM2 inh – inhibitors of PABP1 MLLE–PAM2 peptide binding, primary screen, biochemical, fluorescence polarization, FITC-PAM2, GST-MLLE; inhibition, % at 20 µM; hit rate 0.36% among 360,000; Polyadenylate-binding protein 1 (Homo sapiens), P11940; in the data active = inhibition above about 35%, passing the limit was not always enough;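 note: plate controls were DMSO wells with GST-MLLE for no effect and wells lacking GST-MLLE protein for full effect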
# Target sequence (P11940 whole entry, looked up): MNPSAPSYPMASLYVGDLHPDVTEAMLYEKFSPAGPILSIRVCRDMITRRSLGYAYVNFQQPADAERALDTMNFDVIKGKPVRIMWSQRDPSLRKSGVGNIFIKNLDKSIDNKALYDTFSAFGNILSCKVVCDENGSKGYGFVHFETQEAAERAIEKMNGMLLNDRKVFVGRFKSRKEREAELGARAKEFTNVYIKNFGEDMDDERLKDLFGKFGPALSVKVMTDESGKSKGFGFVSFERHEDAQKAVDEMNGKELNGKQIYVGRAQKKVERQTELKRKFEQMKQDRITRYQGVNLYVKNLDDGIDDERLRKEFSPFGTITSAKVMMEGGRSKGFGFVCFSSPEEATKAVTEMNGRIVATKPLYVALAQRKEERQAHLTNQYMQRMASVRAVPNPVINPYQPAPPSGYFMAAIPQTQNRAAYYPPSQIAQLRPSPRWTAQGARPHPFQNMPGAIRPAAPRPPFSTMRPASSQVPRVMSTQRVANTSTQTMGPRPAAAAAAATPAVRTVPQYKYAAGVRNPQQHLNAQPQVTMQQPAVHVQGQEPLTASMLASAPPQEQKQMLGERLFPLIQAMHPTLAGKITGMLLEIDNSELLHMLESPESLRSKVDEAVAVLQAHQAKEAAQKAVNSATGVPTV
# PABP polyA inh – PABP poly(A) RNA binding inhibitors, primary screen, biochemical, fluorescence polarization, uHTS | Polyadenylate-binding protein 1 (Homo sapiens), P11940 | inhibition, % at 35 µM | hit rate 1% among 290,000 | AID 2014, 2009;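 note: calls also rest on retests at 20 µM and on dose response follow-up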
# * = called active by the depositor; i = inactive; u = inconclusive; x = no result given; + = active, no number. Unless noted, the rule behind the calls is not given here.
SMILES,PERK inh,GRK2 aptamer HTS,eIF4H inh,MLLE-PAM2 inh,PABP polyA inh
ONc1cccnc1-n1nc(C(F)(F)F)cc1C(F)(F)F,1,0,64*,x,25
O=C1c2ccccc2C(=O)c2c(/C=C/N3CCCCC3)ccnc21,x,x,x,43*,x
O=C(OCC(=O)N1CCN(C(=O)c2ccco2)CC1)c1cc(-c2ccc(Cl)c(Cl)c2Cl)nc2ccccc12,-1,0,-2,-16,-7
CCN1C(=NCCc2ccccn2)N[C@@H](c2cccc(F)c2)C(C(=O)OC)=C1C,x,0,x,-75,x
Cc1cc(C)nc(S/C=C/C(=O)c2ccccc2F)n1,0,0,2,42*,-1
OCCC1CN(Cc2cc3c(cc2Cl)OCO3)CCN1Cc1ccccc1 (stereo not given),0,0,-8,5,-11
O=C(O)c1nn(CCOc2cccc(Br)c2)c(=O)c2ccccc12,x,0,-1,-2,-3
Cc1ccc(O)c(C=Nc2ccc3[nH]ncc3c2)c1,1,0,68*,1,+
C=CCN1C=C2C(=O)C(C)(OC(=O)CCC(=O)OC)C(=O)C(Br)=C2C=C1c1ccc(OC)cc1 (stereo not given),x,13,95*,21,50*
CSc1cccc(NC(=S)N2CCC(N(C)C3CCCC3)CC2)c1,0,0,2.1*,-40,61*
CSc1nc(Oc2ccc(C)cc2)cc(C(F)(F)F)n1,3.6*,0,6,-1,-6
COc1ccc(/C=C(\NC(=O)c2ccco2)C(=O)NC(Cc2ccccc2)C(=O)O)cc1 (stereo not given),x,1,12,-5,4
Cc1ccc(N=C2NC(=O)/C(=C/C=C/c3ccco3)S2)cc1,1,6,76*,-39,22*
C#CCOCCOCCOCCNc1nc(N2CCOCC2)nc(N2CCN(C(=O)CCCCCCCCCCNC(=O)[C@@H]([C@H](C)O)n3cc(C)nn3)CC2)n1,x,3,x,-3,x
Cc1ccc(-n2c(-c3ccco3)nc3nc4ccccc4nc32)cc1F,1,1,72,-34,-8
S=c1[nH]nc(-c2ccncc2)n1/N=C/C=C/c1ccco1,0,4,96*,-1,94*
C=C(CCO)C1=CCN(S(=O)(=O)C(C)(C)C)[C@H]1CCO,x,x,x,1,x
NC(=O)CC(NC(=O)Cc1cccc2ccccc12)c1ccc(NCCOc2ccccc2)c([N+](=O)[O-])c1 (stereo not given),x,2,-7,-18,-17
COc1ccc(NC(=O)CC2Sc3ncnn3C2=O)cc1 (stereo not given),1,1,-16,43*,-20
COc1ccc(CN2C(=O)C(CC(=O)NCC3CCCCC3)CC(C(=O)N(C(C)C)C(C)C)=C2C)cc1 (stereo not given),x,x,x,0,x
CC(C)(C)NC(=O)C(c1ccc(O)cc1)N(C(=O)CCC(=O)Nc1nccs1)c1ccc(F)cc1 (stereo not given),1,2,-4,-9,1
O=C(O)CCCCCNS(=O)(=O)c1ccc2c3c(cccc13)C(=O)N2,x,5,38,3,34
CCCCCCCNC1=CC(=O)CC(c2ccco2)C1 (stereo not given),0,0,93*,-13,84*
CCOC(=O)CSc1ncc(OC)c(=O)[nH]1,1,3,-12,10,-3
COc1cc(-c2nc(S(=O)(=O)c3ccc(C)cc3)c(N3CCOCC3)o2)cc(OC)c1OC,1,0,-4,40*,-11
SMILES,PERK inh,GRK2 aptamer HTS,eIF4H inh,MLLE-PAM2 inh,PABP polyA inh
O=C(CCCC(=O)N/N=C/c1ccccc1C(=O)O)N/N=C/c1ccccc1C(=O)O,3.5*,3,-8,-19,2
CCOc1ccc(C(Nc2ccc(C)cc2)P2(=O)OCC(C)(C)CO2)cc1 (stereo not given),0,4,98*,5,36*
CC(C)COC(=O)C(C#N)c1nc2ccccc2nc1N1CCN(Cc2ccccc2)CC1 (stereo not given),-1,11,44*,7,63*
O=C(O)COc1ccc(/C=N/NC(=O)c2ccc(-c3csc(Nc4ccc(Cl)cc4)n3)cc2)cc1,1,x,98*,6,6
COc1ccccc1-c1cnc(C(O)c2ccc(SC)cc2)[nH]1 (stereo not given),x,x,x,-1,x
CCCCOC(=O)c1ccc(NC(=O)COC(=O)CSc2nc(C)cc(C)n2)cc1,0,0,4,-17,6
Cc1ccc(NC(=S)Nc2cccnc2)c(S(=O)(=O)N2CCCCC2)c1,0,3,-8,28,-14
CCN(CC)C(=S)NC(=O)c1ccc(OC)c(Br)c1,-1,1,4,35,4
Nc1nnc(SCc2ccccc2Cl)s1,1,4,7.2*,1,52*
COc1cccc2c1NC(C(=O)O)C1CC=CC21 (stereo not given),1,100*,96*,22,+
O=[N+]([O-])c1ccc(Cl)c2c1C1C=CCC1C(c1ccccn1)N2 (stereo not given),1,1,104,3,52
CCc1nc2ccc(C(=O)N3CCN(C(=O)c4ccco4)CC3)cn2c1N(C)Cc1cccs1,x,x,x,-2,x
O=C1/C(=C\c2ccco2)SC(=S)N1C1CCCCC1,x,5,57*,x,6
COc1cc(C)c(CNc2cccc(C)c2)cc1C,0,0,1,-10,42
O=C(NC(=S)Nc1ccccc1Br)c1ccco1,x,1,-9,45*,4
O=C(NC(=S)N1CCCc2ccccc21)c1ccccc1,2,2,3,34,16
CN(C)c1ccc(/C=C(\C#N)C(=O)c2ccccc2)cc1,2,0,u,i,u
Cc1cc(NC(=O)CC#N)n(-c2ccccc2)n1,0,0,78*,8,11
Cc1cccc(N2C(=S)NC3c4cc(Cl)ccc4OC2(C)C3C(=O)N(C)C)c1 (stereo not given),0,0,1,17,20
Cc1ccc(-n2cccn2)c(CN2CCCC(CNC(=O)c3ccc(F)cc3)C2)c1 (stereo not given),-1,0,0,6,6
Cc1nn(-c2ccccc2)c(C)c1NC(=O)COc1cc(F)ccc1[N+](=O)[O-],x,3,x,-2,x
CC(=O)c1c(NC(=O)c2ccccc2)[nH]c(-c2ccccc2)nc1=S,2,0,0,39*,-5
Cc1cc(NC(=O)COc2cccc3cccnc23)no1,0,x,18,x,-1
O=S(=O)(Nc1ccc(S(=O)(=O)N2CCCC2)cc1)c1ccc(F)cc1F,x,0,x,9,x
COc1ccc(-c2csc(C(C#N)=C(O)CSc3nccn3C)n2)cc1OC,x,x,x,-13,x
CN(Cc1ccccc1)S(=O)(=O)c1ccc(NC(=S)NC(=O)C(C)(C)C)cc1,1,0,2,36*,-1
CCCn1cc(SCC(=O)NCc2ccco2)c2ccccc21,0,0,-6,30,-7
O=C(O)CNc1ccccc1C(=O)O,3.0*,6,74*,3,39
O=C(O)c1ccc(Nc2nc(-c3cc4ccccc4oc3=O)cs2)cc1O,2,x,51*,-51,19
